# Screens from PubChem.
# An excerpt weighted towards active compounds, which were near 4.7% of everything screened.
# TIM10 inh = TIM10 yeast growth inhibition. S. cerevisiae TIM10 strain growth, BacTiter-Glo luminescence, 24 h. inhibition, % at 10 µM. AID 463195. 1.4% of 330,000 active;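 active = inhibition of 40% or more at the single tested concentration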;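 also: wild-type TIM10 isogenic control strain grown at permissive 25 °C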
# tim10-1 inh = inhibits growth of tim10-1 mutant yeast | S. cerevisiae tim10-1 ts strain growth, BacTiter-Glo, 24 h | inhibition, % at 20 µM | 2.2% of 330,000 active;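 active = inhibition of at least 40%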;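 also: mutant grown at 25 °C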
# PfHsp90 set2 = growth inhibition of yeast expressing Plasmodium Hsp90; S. cerevisiae expressing PfHsp90, BacTiter-Glo ATP, 48 h; yeast lacking PDR1 and PDR3 efflux regulators; inhibition, % at 9.4 µM; 0.32% of 310,000 active;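 active = every replicate shows inhibition above about 80%, whatever the replicate mean, limit read from the data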
# EBI2 antag = EBI2 (human) antagonism. 0.81% of 360,000 active. EBI2 beta-arrestin recruitment, luminescence, 7a,25-OHC stimulated. inhibition, % at 5 µM; in the data active = inhibition above about 38%;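 also: enzyme fragment complementation signal reports receptor beta-arrestin coupling in cells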
# Target sequence (P32249 whole entry, looked up, the tested form may be a part): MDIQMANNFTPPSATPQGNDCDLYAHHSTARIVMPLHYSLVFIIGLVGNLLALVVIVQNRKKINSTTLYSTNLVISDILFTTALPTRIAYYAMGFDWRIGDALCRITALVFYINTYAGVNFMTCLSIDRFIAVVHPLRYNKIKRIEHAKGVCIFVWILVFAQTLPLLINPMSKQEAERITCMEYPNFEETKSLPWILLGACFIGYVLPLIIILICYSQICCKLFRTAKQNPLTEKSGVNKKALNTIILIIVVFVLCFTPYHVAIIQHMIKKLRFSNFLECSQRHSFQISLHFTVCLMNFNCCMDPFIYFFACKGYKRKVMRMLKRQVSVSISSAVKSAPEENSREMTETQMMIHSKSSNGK
# SKKanGAS inh = blocks kanamycin growth of S. pyogenes SKKanGAS strain; BacTiter-Glo, 6 h; inhibition, % at 7.5 µM; 1.3% of 300,000 active; AID 1662;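 active = mean replicate score, as percent of positive control median, at least 50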;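 also: strain carries kanamycin resistance gene driven by streptokinase promoter and grows in 40 µg/ml kanamycin; loss of luminescence reflects streptokinase promoter inhibition or plain growth inhibition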
# tim23-1 inh = growth inhibitors of tim23-1 mutant yeast; AID 463212; 1.3% of 330,000 active; inhibition, % at 20 µM; S. cerevisiae tim23-1 growth, BacTiter-Glo luminescence, 24 h;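 active = growth inhibition of the mutant yeast at or above 50%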;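 also: temperature-sensitive mutant grown at 25 °C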
# EBI2 conf = EBI2 (human) antagonism, single concentration confirmation; 29% of 2,400 active; AID 651997; EBI2 beta-arrestin luminescence, 7a,25-OHC antagonism; inhibition, % at 5 µM; shares compounds with EBI2 antag;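 active = inhibition of at least 50%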
# EBI2 agonist = EBI2 agonism counter-screen; EBI2-expressing cells, agonist mode, luminescence, 60 min; 0% vehicle, 100% 7α,25-dihydroxycholesterol control; 2,400 tested, under 10 active; shares compounds with EBI2 antag; activation, % at 5 µM;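 active = activation of at least 50%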
# bGal cs = inhibits E. coli beta-galactosidase, counter-screen for EBI2 antagonists. 1% of 2,400 active. purified beta-galactosidase, luminescent Galacton Star, 15 min. inhibition, % at 5 µM. shares compounds with EBI2 antag. AID 652176;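 active = replicate-average signal at least 3 plate SD below neutral wells, shown as high inhibition, flagging enzyme-inhibiting false positives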;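 also: higher means stronger loss of beta-gal luminescence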
# Numbers stand for hits; i = inactive; nt = not tested or not shown.
SMILES,TIM10 inh,tim10-1 inh,PfHsp90 set2,EBI2 antag,SKKanGAS inh,tim23-1 inh,EBI2 conf,EBI2 agonist,bGal cs
O=C1N=c2ccc(Br)cc2=C1c1sc(=O)[nH]c1O,i,i,nt,nt,i,i,nt,nt,nt
O=C(NCc1cccc(C(F)(F)F)c1)c1ccc(=O)[nH]c1,i,i,i,i,i,i,nt,nt,nt
CCCCn1nnnc1C(c1cccc2ccccc12)N1CCN(C/C=C/c2ccccc2)CC1 (stereo not drawn),nt,nt,nt,44,nt,nt,i,i,i
CN(C)c1ccc(NC(=O)CN2CCN(S(=O)(=O)c3cc(Cl)ccc3Cl)CC2)cc1,i,i,i,64,i,i,i,i,i
N/C(=N\OC(=O)Oc1ccccc1)c1cccc([N+](=O)[O-])c1,i,i,i,i,i,i,nt,nt,nt
O=C(NCCc1ccc(Cl)cc1)C1CCN(S(=O)(=O)N2CCCCC2)CC1,i,i,nt,44.1,i,i,i,i,i
C=CCNc1nnnc2c1sc1nc(N3CCOCC3)c3c(c12)CCCC3,i,i,i,52,i,i,i,i,i
Cc1ccc(NC(=S)NNc2ncc(C(F)(F)F)cc2Cl)cc1,i,i,i,42.3,i,i,i,i,i
O=C(NCc1ccc(Cl)cc1)C1CCN(S(=O)(=O)c2cccnc2)CC1,i,i,i,50.5,i,i,i,i,i
Cc1ccc(NC(=O)c2ccc(S(=O)(=O)N3CCC(C)CC3)cc2)cc1,i,i,nt,53,i,i,i,i,i
COc1ccc(C/C(N)=N/OC(=O)Cc2ccccc2)cc1OC,i,i,i,i,i,i,nt,nt,nt
CCOC(=O)C1CCN(C(=O)COC(=O)c2ccc([N+](=O)[O-])o2)CC1,i,i,nt,i,nt,i,nt,nt,nt
CCCCOc1cccc2c(=O)n(CC(=O)Nc3ccc4c(c3)OCCO4)ccc12,nt,nt,nt,i,nt,nt,nt,nt,nt
COc1ccc(OCC(=O)N2CCN(C(=O)c3cccc(F)c3)CC2)cc1,i,i,i,81,i,i,61,i,i
O=C(CSc1n[nH]c(=O)[nH]c1=O)Nc1ccc(C(=O)O)cc1,i,i,i,48.9,i,i,i,i,i
CC1=CC(C)(C(Cl)(Cl)Cl)C(C)=CC1=NO (stereo not drawn),nt,nt,nt,i,nt,nt,nt,nt,nt
C/C(Cc1ccccc1)=N\NC(=O)CNC(=O)c1ccccc1Br,i,i,i,i,i,i,nt,nt,nt
O=[N+]([O-])c1cccc(-c2nc(-c3ccccc3)c(-c3cccs3)[nH]2)c1,i,i,i,i,i,i,nt,nt,nt
COc1cc(/C=C2\SC(=S)N(NS(=O)(=O)c3ccc(C)cc3)C2=O)cc(OC)c1OC,i,i,i,i,i,i,nt,nt,nt
O=C(COC(=O)c1ccccc1[N+](=O)[O-])Nc1nnc(-c2ccccc2)o1,i,i,nt,i,i,i,nt,nt,nt
COc1ccc(CCNC(=O)COc2ccc(N(C)S(=O)(=O)c3ccc(Cl)cc3)cc2)cc1,nt,nt,i,63,i,nt,i,i,i
CC(C)c1nnc(NC(=O)CCS(=O)(=O)Cc2ccccc2)s1,i,i,i,i,i,i,nt,nt,nt
COc1ccc2c(CN(Cc3ccccc3)Cc3ccccc3)cc(=O)oc2c1,nt,nt,nt,51.7,nt,nt,i,i,i
O=C(/C=C/c1ccc(Cl)cc1)NCc1cccs1,i,i,i,53.0,i,i,53.0,i,i
COc1ccc(OCC(=O)N2CCN(C(=O)c3ccc(F)cc3)CC2)cc1,i,i,i,79,i,i,65,i,i
SMILES,TIM10 inh,tim10-1 inh,PfHsp90 set2,EBI2 antag,SKKanGAS inh,tim23-1 inh,EBI2 conf,EBI2 agonist,bGal cs
CC(O)(c1ccc(F)c(F)c1)c1nc(-c2cccc(C#N)c2)cs1 (stereo not drawn),nt,nt,nt,i,nt,nt,nt,nt,nt
CCOC(=O)C1C(=O)NC(C(=O)OCC)(C(=O)OCC)C1C(C)CC (stereo not drawn),nt,nt,nt,i,nt,nt,nt,nt,nt
COc1ccc2nccc(/C=C/c3ccnc4ccc(OC)cc34)c2c1,i,i,nt,38,i,i,i,i,i
O=C(/C=C/c1ccccc1)NCCSCc1ccc(Cl)cc1,i,i,i,51.9,i,i,i,i,i
Cn1c(=NC(=O)C2CCN(S(=O)(=O)c3cccs3)CC2)sc2ccccc21,i,i,i,57,i,i,i,i,i
COc1cccc(/C=C/C(=O)c2ccc(NS(=O)(=O)c3ccc(C)cc3)cc2)c1,i,i,i,61.7,i,i,i,i,i
COC(C(=O)N/N=C(\C)c1ccc(C(C)(C)C)cc1)c1ccccc1 (stereo not drawn),i,i,i,65.0,i,i,i,i,i
O=C(CSc1nc2c([nH]c3ccccc32)c(=O)n1-c1ccccc1F)NCC1CCCO1 (stereo not drawn),i,i,i,44,i,i,i,i,28
O=C(Nc1nc2ccccc2n1CCN1CCCCC1)c1ccco1,i,i,i,i,i,i,nt,nt,nt
N#Cc1ccc(-c2ccccc2)nc1SCC(=O)c1cccc(Cl)c1,i,i,i,i,i,i,nt,nt,nt
COc1ccc(NC2c3ncccc3C(=O)N2Cc2cccs2)cc1 (stereo not drawn),i,i,i,i,i,i,nt,nt,nt
Cc1cc(Oc2nc3c(C)cccn3c(=O)c2/C=C(\C#N)S(=O)(=O)c2ccccc2)ccc1Cl,i,i,i,i,i,i,nt,nt,nt
O=[N+]([O-])c1cc(S(=O)(=O)C(F)(F)F)ccc1N1CCN(c2ccccc2)CC1,i,i,i,i,i,i,nt,nt,nt
CCNC(=O)NC(=O)C(C)OC(=O)c1oc2ccccc2c1CSC1CCCCC1 (stereo not drawn),i,i,i,44,i,i,i,i,i
Cc1nnc(SCC(=O)N2c3ccccc3CC2C)[nH]c1=O (stereo not drawn),i,i,i,i,i,i,nt,nt,nt
Cc1ccc2nc(-c3ccncc3)cc(C(=O)Nc3ccc(F)cc3C)c2c1,i,i,i,51.4,i,i,63.6,i,i
CC(C)CNc1nnnc2c1sc1nc(N3CCOCC3)c3c(c12)CCCC3,i,i,i,i,i,i,nt,nt,nt
Cc1cc(Cl)ccc1Oc1ncnc2oc(-c3ccccc3)cc12,i,i,i,53,i,i,i,i,i
O=C(/C=C/c1ccc(F)cc1)N1CCN(Cc2ccccc2)CC1,i,i,nt,92.7,i,i,79.5,i,i
CC(=O)NC12CC3CC(C1)CC(C(=O)N1CCN(c4ncccn4)CC1)(C3)C2,i,i,i,i,i,i,nt,nt,nt
CCc1nc2ccc(C(=O)Nc3cc(-c4ccccc4)ccc3OC)cn2c1N(C)C(=O)c1cccc(OC)c1,nt,nt,nt,43,nt,nt,i,i,i
CC(=O)N1CCOc2ccc(S(=O)(=O)N3CCC(C(=O)NCc4ccc(F)cc4)CC3)cc21,i,i,i,68.7,i,i,56.4,i,i
